The list is not random: actives were taken first. Their share in the collection is about 20%.
Pf growth 96h: Primary qHTS for delayed death inhibitors of the malarial parasite plastid, 96 hour incubation; P. falciparum luciferase reporter growth, 96 h; Potency, µM (highest dose often 28.7 µM), without a hit: top-dose activity change, negative = inhibition, actives largely listed as inhibitors; 320,000 compounds, 6.9% hits; also: potency is read from the fitted curve at half-maximal effect; % is scaled to controls: 0 for no effect and ±100 for the full control effect
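Luminescence readout: decreased luciferase signal marks inhibited growth of reporter-expressing P. falciparum in infected red cells (2% hematocrit, 0.05% parasitemia final), exposed to compound two generations (96 h, 37 C, 5% CO2).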
HCMV inh: qHTS Assay for inhibitors of the human cytomegalovirus (HCMV); 410,000 compounds, 4.5% hits; activity change, negative = inhibition, % at 57.5 µM; HFF cells, HCMV-luciferase reporter, 72 h; hits give low values; in the data active = activity change below about -60%; inconclusive = no clear call, values can overlap the other calls; inactive = above about -39%; also: % is scaled to controls: 0 for no effect and ±100 for the full control effect
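After 16 h attachment at 37C, HFF cells received test compound and HCMV-luciferase (1 PFU/cell); reporter luminescence read 72 h later, data normalized against buffer-only and known inhibitor Salinomycin.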
Shiga toxin inh: A qHTS for Small Molecule Inhibitors of Shiga Toxin; Vero cells, Shiga toxin protein synthesis inhibition reporter; inhibition, % at 38.7 µM; 290,000 compounds, 9.2% hits; AID 2315, 2010; in the data active = inhibition mostly above about 28%, no sharp cut-off; inactive = mostly below about 43%; also: 0% is about no effect
Pf growth 48h: Primary qHTS for delayed death inhibitors of the malarial parasite plastid, 48 hour incubation; Potency, µM (highest dose often 28.7 µM), without a hit: at the highest dose activity change, negative = inhibition, hits mostly inhibitors; P. falciparum luciferase growth in erythrocytes, 48 h; AID 504832, 2011; 310,000 compounds, 5.9% hits; also: potency is read from the fitted curve at half-maximal effect; % is scaled to controls: 0 for no effect and ±100 for the full control effect
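Cell-based growth assay: transgenic P. falciparum expressing firefly luciferase, cultured in red cells within RPMI 1640 containing 0.5% w/v Albumax, 24 mM bicarbonate and gentamycin. A drop in luciferase activity indicates inhibition.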
CHX counter: Cycloheximide Counterscreen for Small Molecule Inhibitors of Shiga Toxin. cell reporter, cycloheximide protein synthesis inhibition counterscreen. max response, %. 300,000 compounds, 12% hits. AID 2314, 2010; in the data active = max response mostly above about 13%, no sharp cut-off; inactive = mostly below about 14%; also: read at 38.3 µM for the half of the compounds with a filed dose; 0% is about no effect
Starred values were filed as active, the others as inactive; ? = inconclusive; / = no result given; ! = not confirmed by another sample; [ ] = dose if it differs, or a comment. Unless noted, calls follow the shape of the dose curve; as a rule, active = well fitted inhibition curve with a large enough effect; inconclusive = small, poorly fitted or top-dose-only effect, or another doubt; inactive = no such curve, though single readings can be large or run the other way.

SMILES	Pf growth 96h	HCMV inh	Shiga toxin inh	Pf growth 48h	CHX counter
C=CCc1ccc(OCCn2cccc2C=O)c(OC)c1	96%	6	116*	103%	49*
CCOc1cc(NC(=S)Nc2cccc(OC)c2)c(OCC)cc1NC(=O)c1ccc(C)cc1	36%	1	12	?	3
COC(C(=O)Nc1ccnn1C1CCN(Cc2cnn(C)c2)CC1)c1ccccc1 (centres undefined)	-8%	-19	-32	-3%	-2
Cc1ccc(C(=O)NC(=S)N(C)C2CCCCC2)cc1Br	?	5	23	?	12
C[C@H](CO)N1C[C@H](C)[C@H](CN(C)C(=O)c2cc(-c3ccccc3)on2)OCc2cnnn2CCCC1=O	/	2	/	/	/
CC(=O)Nc1sc2c(c1CN1CCCC1)CCCC2	?	9	-19	?	-4
Cc1nnc(NC(=O)NCN2C(=O)C3C4C=CC(C4)C3C2=O)s1 (centres undefined)	3.7µM*	-32	1	?	-3
CCc1ccc(NC(=O)c2ccc3c(=O)n4c(nc3c2)CCCCC4)cc1	-21%	-38	47*	?	37*
CCOC(=O)N1CCC(C(=O)NNC(=O)c2ccc(Cl)cc2Cl)CC1	10µM*	-9	-2	17%	-12
Fc1ccc(NC(=S)N2CCCC(c3ccccc3)=N2)cc1	-2%	10	-8	?	-2
O=CCCCC=O	12µM*	/	/	15µM*	/
O=C(Nc1cccc(F)c1)N1CCCCCC1	0%	?	15	3%	-1
O=C(C1CCCCC1)N(CCN1CCCC1)c1nc2ccccc2s1	-5%	39	40	47%	32*
CCOC(=O)c1ccc2c(c1)nc(C1CCN(S(=O)(=O)c3cccs3)CC1)n2CC	8.3µM*	?	-5	10µM*	-7
Cc1ccc(C)c(NC(=O)c2cc(S(=O)(=O)N3CCCCC3)ccc2N2CCOCC2)c1	0%	-9	/	?	/
COc1ccccc1CCNC(=O)CCn1nc(C)c2c(C)n(-c3ccccc3)nc2c1=O	-8%	?	-4	-23%	12
CCc1ccc(NC(=O)CSC2=Nc3ccccc3C3=NC(CCC(=O)NCc4ccco4)C(=O)N23)cc1 (centres undefined)	/	-16	/	/	/
Cc1ccc(SCCN2CCN(CC(C)C)CCC2=O)cc1	45%	15	84*	7%	31*!
Cc1ccc(OCC(=O)Nc2cccc(-c3nnc(-c4ccccc4)o3)c2)c(C)c1	?	14	10	-28%	1
CSCCC(=O)N(C)CC1CCCN(CCc2cccc(C(F)(F)F)c2)C1 (centres undefined)	?	17	11	-10%	-5
COc1ccc(CS(=O)c2nc(C)cc(C)c2S(C)(=O)=O)cc1 (centres undefined)	30%	-10	-8	12µM*	7
COc1ccc(NC(=O)CSCc2cc(=O)n3c(C)csc3n2)cc1	-6%	-3	6	32%	1
Cn1c(C(=O)N2CCN(c3ncccn3)CC2)cc2c(=O)n(C)c3ccccc3c21	10µM*	-23	-5	/	-2
CC1CCN(c2ccc(-c3ccc(NC(=O)C(F)(F)F)cc3)nn2)CC1	45%	/	41*	51%	36*
c1ccc(-c2ccc(C3=Nn4c(nnc4-c4cccs4)SC3)cc2)cc1	13µM*	64	-5	9.3µM*	-4
SMILES	Pf growth 96h	HCMV inh	Shiga toxin inh	Pf growth 48h	CHX counter
N/C(=N\OC(=O)c1ccc(Cl)cc1Cl)c1ccccn1	2%	-61*	-20	-18%	-8
CCOC(=O)CNC(=O)c1ccc(SCC)cc1	32%	19	83*	39%	37*
CCc1cccc(NS(=O)(=O)c2c(C)n[nH]c2C)c1	13µM*	41	-2	?	-2
CCN(C(=O)CSc1nc2ccccc2n1Cc1cc(C)ccc1C)c1ccccc1	/	-6	/	/	/
Fc1ccccc1CSc1nnc(-c2ccccc2)o1	/	-12	75*	258%	50*
O=C(CCc1ccccc1)NC(=S)NCc1ccco1	-15%	?	32	-12%	21
COC(=O)Cc1c(C)c2ccc(OCC(=O)N(C)C)cc2oc1=O	18%	-5	-5	/	1
COc1cccc2c(=O)n(CC(=O)NC3CCCC3)ccc12	30%	-8	49	40%	24*
CCSc1nnc(-c2ccc(C)cc2)c2ccccc12	265%	-62*	-9	12%	-3
CCOC(=O)Cc1csc(N/N=C\c2cccc(Br)c2)n1	52%	9	52*	91%	11*
O=C(NCc1ccc2c(c1)OCO2)c1ccc2c(c1)OCCO2	18%	130	18*	/	25
CN1CCN(C(=O)CCN2C(=O)/C(=C/c3ccccc3Cl)SC2=S)CC1	0%	-85*	14	-24%	-1
CC1CCN(C(=O)c2cc3c(=O)n4ccccc4nc3s2)CC1	?	42	83*	39%	26
COc1ccc([N+](=O)[O-])cc1NC(=O)C1CCCO1 (centres undefined)	-16%	4	18	4%	-2
Cc1ccc(CNC(=O)c2nn(-c3ccc(Cl)cc3)nc2CO)cc1	/	10	/	/	/
C=C1c2cc(C)ccc2NC(=O)N1c1ccccc1	-2%	-24	-17	22%	-6
COc1ccc(-c2nc(C#N)c(NCc3cccnc3)o2)cc1OC	10µM*	113	-12	?	-3
Nc1ccccc1C(=O)NN=Cc1cccnc1	/	3	/	/	/
Cc1cc(C)cc(N2C(N)=NC(N)=NC2c2cccc(Cl)c2)c1 (centres undefined)	5%	-25	-4	1.2µM*	-1
COc1ccc(-c2nc3c(Cl)cc(C(F)(F)F)cn3c2Cc2cccc(F)c2)cc1OC	/	8	/	/	/
O=C(Nc1cccc2ccccc12)N1N=CCC1c1ccccc1 (centres undefined)	26%	119	109*	110%	59*
CC(=O)Nc1ccc(S(=O)(=O)N(C)CC(=O)OCC(=O)N2CCCC2=O)cc1	1%	0	/	?	/
O=C(Nc1cccc(Cl)c1)C1CCCN(c2nn3cc(-c4ccc(F)cc4)nc3s2)C1 (centres undefined)	/	0	/	/	/
COc1ccc(OCCOc2cccc(C=C3C(=O)NC(=O)NC3=O)c2)cc1	20%	/	33*	321%	33*
COc1cc(OC)c2c(C)cc(=O)oc2c1C(CCN1CCN(c2ccccc2)CC1)c1ccc2c(c1)OCO2 (centres undefined)	2.1µM*	-31	-4	3.3µM*	9
CC(C)(C)C1CCC2(CC1)CC(=O)c1ccccc1O2 (centres undefined)	-8%	-61*	-3	?	-3
CC(=O)N1N=C(c2ccc(C)c([N+](=O)[O-])c2)OC1(C)C	?	-27	-2	9.3µM*	7
